An excerpt weighted towards active compounds, which were near 7.5% of everything screened.
SMN2 splice up = enhancers of SMN2 splice variant expression; Potency, µM (titrated, usually from 46.1 µM), without a hit: at the top dose activity change, positive = activation, actives largely listed as activators; HEK293 SMN2-luciferase splicing reporter, luminescence, 30-36 h; 210,000 compounds, 2.8% hits; further: % of control where 0% means no effect; nearly all actives have a fitted effect of over 55% in size
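qHTS luciferase splicing reporter: luminescence rises when SMN2 exon 7 is included in transfected HEK293 cells. Compound exposure lasted 30-36 h at 37C, with 4.5 mM final sodium butyrate as control, followed by a ONE-Glo read.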
Rab9 promoter act = activators of Rab9 promoter | Potency, µM (top dose mostly 9.22 µM), for the others: top-dose activation, negative = inhibition, usual class: activators | Huh7 Rab9 promoter-luciferase reporter, luminescence, 24 h | AID 485297 | 320,000 compounds, 2.8% hits; further: % of control where 0% means no effect; nearly all actives have a fitted effect of over 60% in size
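Luciferase signal after 10 min detection reagent at ambient indicates Rab9 promoter upregulation; stably transfected Huh7 cells were treated 24 h with compound in DMSO at 37 °C, 5% CO2.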
KinaseGlo FLuc = Kinase-Glo luciferase inhibition (counter-screen); Potency, µM (titrated, usually from 38.3 µM), for inactives: at the top dose activity change, negative = inhibition, hits mostly inhibitors; AID 1379; Q27757; Kinase-Glo luciferase, ATP luminescence, 8 min; 200,000 compounds, 0.28% hits; further: on the % scale 0 is the no-effect control and ±100 the full control effect; nearly all actives have a fitted effect of over 60% in size
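Luminescence was the read-out, taken after 8-minute incubation at ambient temperature. Luciferase turned over luciferin with 10 uM ATP in imidazole pH 7.2 buffer containing KCl, MgCl2, Tween 20 and BSA.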
NPC1 promoter act = activators of NPC1 promoter; Huh7 NPC1 promoter luciferase reporter, 24 h; Potency, µM (top dose mostly 9.22 µM), without a hit: top-dose activation, most hits filed as activators; 320,000 compounds, 2.4% hits; AID 485313; further: % of control where 0% means no effect; nearly all actives have a fitted effect of over 60% in size
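Stable NPC1-promoter luciferase Huh7 line; cpd (DMSO) 24 h, 37 °C, 5% CO2; Amplite luciferase reagent 10 min RT; luminescence readout. qHTS format.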
FLuc modulator = inhibits or activates purified firefly luciferase, miR-21 counter-screen | purified FLuc, Km substrates, luminescence inhibition | 360,000 compounds, 6.9% hits | Potency, µM (titrated, usually from 57.5 µM), for the others: at the top dose activity change, negative = inhibition, hits mostly inhibitors | P08659;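 further: plate controls were vehicle for no effect and reference inhibitor for full effect; nearly all actives have a fitted effect of over 55% in size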
Target sequence (P08659 whole entry, looked up): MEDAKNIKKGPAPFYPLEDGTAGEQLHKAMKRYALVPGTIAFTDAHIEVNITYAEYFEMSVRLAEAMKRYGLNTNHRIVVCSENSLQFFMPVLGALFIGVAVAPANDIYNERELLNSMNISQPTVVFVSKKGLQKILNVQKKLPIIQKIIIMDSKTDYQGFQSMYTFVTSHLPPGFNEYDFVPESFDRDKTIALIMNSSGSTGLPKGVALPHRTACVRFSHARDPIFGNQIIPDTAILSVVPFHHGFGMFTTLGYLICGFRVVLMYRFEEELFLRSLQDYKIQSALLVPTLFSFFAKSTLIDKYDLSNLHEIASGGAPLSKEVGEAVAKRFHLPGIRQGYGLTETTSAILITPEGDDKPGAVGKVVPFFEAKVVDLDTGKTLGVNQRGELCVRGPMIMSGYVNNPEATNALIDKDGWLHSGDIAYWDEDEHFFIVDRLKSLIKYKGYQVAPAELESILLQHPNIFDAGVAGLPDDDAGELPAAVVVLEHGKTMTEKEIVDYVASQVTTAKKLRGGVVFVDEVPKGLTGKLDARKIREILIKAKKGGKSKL
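Biochemical qHTS of compounds, final roughly 60 µM downward over six points, against 10 nM purified firefly luciferase using Km concentrations of substrates (10 uM D-luciferin, 10 uM ATP) in Tris acetate pH 7.5 buffer; luminescence output.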
ELG1 genotoxic = inducers of genotoxicity in HEK293T ELG1-luciferase cells; HEK293T ELG1-luciferase reporter, luminescence, 16 h; Potency, µM (series often up to 46 µM), for inactives: at the highest dose activity change, positive = activation, usual class: activators; 330,000 compounds, 1.3% hits; further: % of control where 0% means no effect; nearly all actives have a fitted effect of over 60% in size
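Genotoxic stress is detected as increased luminescence from luciferase-tagged ELG1 in HEK293T cells, measured with ONE-Glo after a 16 hr treatment at 37 °C.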
Active calls of the source: *; ? = inconclusive; . = no result shown; [ ] = remark or other dose. The call rests on the fitted dose curve; in most records, active means well fitted curve in the direction sought with a large enough effect; inconclusive means small, poorly fitted or top-dose-only effect, or another doubt; inactive means no such curve, though single readings can be large; an effect the other way counts as inactive or inconclusive. Potency means the concentration at half of the fitted maximal effect.

SMILES | SMN2 splice up | Rab9 promoter act | KinaseGlo FLuc | NPC1 promoter act | FLuc modulator | ELG1 genotoxic
CCN(CC)C(=O)C1=C(C)Nc2nc3ccccc3n2C1c1cccc(Cl)c1 (stereo not drawn) | -2% | . | . | . | 3% | .
CCOc1ccc(NC(=O)Cn2c(=O)n(Cc3ccccc3)c(=O)c3sc4ccccc4c32)cc1 | 4% | . | . | . | 1% | .
Cc1ncc(CO)c(/C=N/NC(=O)c2ccc(O)cc2)c1O | ? | -1% | 3% | -4% | ? | 0%
Cc1c(C)c(C)c2[nH]c(-c3ccc4c(c3)OCO4)nc2c1C | . | 17% | . | 19% | 4.8µM* | -10%
Cc1cc(C)n(-c2nc3c(c(=O)[nH]c(=O)n3C)n2CCc2ccccc2)n1 | 14µM* | 1% | -5% | 2% | 2% | -4%
Oc1ccc(-c2csc(-c3cccnc3)n2)c(O)c1 | ? | ? | -1% | ? | 3µM* | ?
O=C(CNC(=O)c1cccs1)NCC(=O)OCC(=O)c1ccccc1 | . | 7% | . | -3% | 0% | -2%
COc1cc(C(=O)NCc2ccncc2)cc(OC)c1OC | . | -1% | -5% | -1% | 1% | 4%
COC(=O)[C@@H](Cc1c[nH]c2ccccc12)NC(=O)c1ccc2c(c1)OCO2 | . | 3% | . | 1% | 0.48µM* | ?
CCOC(=O)C(CC)Sc1ncnc2c1c(-c1ccccc1)cn2-c1ccc(OC)cc1 (stereo not drawn) | -11% | . | . | . | 0% | .
O=C1CC(N2CCN(c3nc4ccccc4s3)CC2)C(=O)N1c1ccc(F)cc1 (stereo not drawn) | 12% | 1% | 0% | 3% | -1% | 1%
COc1ccc(C(=O)c2c3ccccc3[n+]([O-])n2Cc2ccc(C(N)=O)cc2)cc1 | . | -1% | . | -3% | ? | 6%
COc1ccc(C)cc1NC(=O)C(=O)NCCc1csc(-c2ccc(C)cc2)n1 | . | . | . | . | -1% | .
Cc1cccc(NC(=O)COc2ccc3c(c2)CCC3)n1 | . | ? | . | 25% | 11µM* | 17%
O=C(CSc1nnc(SCc2ccccc2)s1)N/N=C/c1ccc(Cl)cc1Cl | 7% | -3% | -1% | 1% | 0% | 5%
O=C(Nc1ccccc1F)N1CCc2ccccc2C1 | . | 2.8µM* | . | 1.3µM* | 15µM* | 18µM*
COc1ccc(OCc2cc(C(=O)N[C@H]3CCCCNC3=O)no2)c(Cl)c1 | . | ? | . | ? | 11µM* | ?
Cc1cc(C)c(C#N)c(OCC(=O)c2ccc(Br)cc2)n1 | -11% | 6% | 6% | 1% | -1% | -1%
Cc1ccc2c(Cl)c(C)c(N3CCCC3)nc2n1 | -10% | 2% | 0% | -2% | 17µM* | 1%
CC(C)CCC[C@@H](C)[C@H]1CC[C@H]2[C@@H]3CC=C4C[C@@H](O)CC[C@]4(C)[C@H]3CC[C@]12C | . | . | -3%[39.9 µM] | . | . | .
c1cncc(-c2csc(-c3cccnc3)n2)c1 | . | 1% | . | -5% | ? | -9%
Cc1c(NC(=O)Cc2ccc(F)cc2)cccc1-c1nc2cccnc2s1 | . | . | . | . | -1% | .
O=C(Nc1cccnc1)c1cn(-c2ccccc2)nc1-c1cccs1 | 3% | 1% | 11% | 18% | 3µM* | 9%
CCc1cc(=O)oc2c3c(c(Cl)cc12)OCN(Cc1cccc(OC)c1)C3 | -7% | . | . | . | -14% | .
FC(F)Oc1ccc(NC(=S)NC23CC4CC(CC(C4)C2)C3)cc1 | . | 22% | . | 3% | 19µM* | -14%
SMILES | SMN2 splice up | Rab9 promoter act | KinaseGlo FLuc | NPC1 promoter act | FLuc modulator | ELG1 genotoxic
Cc1ccc(NC(=O)c2cnccn2)c(Br)c1 | . | ? | . | ? | 21µM* | ?
Cc1cc(/C=C2/C(=N)N3C(c4ccccc4)=CSC3=NC2=O)c(C)n1-c1ccccc1 | 6% | 12% | -1% | 16% | 2.4µM* | -1%
COc1ccc(-c2csc(-c3[nH]cnc3N)n2)cc1 | ? | -1% | -6% | -5% | ? | ?
Cc1cccc(-n2ncc(C(=O)NCc3ccc4c(c3)OCO4)c2C2CCN(C(=O)OC(C)(C)C)CC2)c1 | . | . | . | . | 5% | .
COc1ccc(OC)c(/C=N/NC(=O)c2cc3c(OC)cccc3[nH]2)c1 | . | 3% | . | 8% | ? | -4%
CCOC(=O)c1c(C)oc2nc(C)nc(NCC3CCN(Cc4ccc(Cl)cc4)CC3)c12 | . | . | . | . | -2% | .
Cc1ccc(N=Cc2sccc2C)cc1C | 29% | 2% | -11% | 1% | 1.9µM* | 0%
Cc1ccc(NC(=O)Cn2c(=O)n(CCCCC(=O)NCCc3ccccc3)c(=O)c3ccccc32)c(C)c1 | -3% | . | . | . | 2% | .
O=C(Nc1cccnc1)c1cc(-c2cccs2)on1 | -12% | ? | -10% | 0% | 1.7µM* | 1%
Clc1ccc(CSc2cc3c(nn2)-c2ccccc2CC3)cc1 | 12% | 28% | 4% | ? | 12µM* | 6%
COc1ccc(CCNS(=O)(=O)c2ccc(N3CCCCS3(=O)=O)cc2)cc1 | . | . | . | . | 3% | .
COc1ccc(-c2nsc3c(N4CCCCC4)ncnc23)cc1 | -73% | ? | -30% | ? | 0.085µM* | ?
O=[N+]([O-])c1ccccc1NCCOc1ccccc1 | ? | ? | -5% | ? | 9.5µM* | ?
O=[N+]([O-])c1ccccc1S(=O)(=O)Nc1cccc(-c2ccc(N3CCCC3)nn2)c1 | . | 20% | . | 23% | 17µM* | ?
CCc1ccc2nc(N3CCC(C(=O)NCCC(C)C)CC3)sc2c1 | -7% | . | . | . | 1.9µM* | .
Cc1cccc(OCC(=O)Nc2nnc(S(=O)(=O)N3CCc4ccccc43)s2)c1 | . | . | . | . | 4% | .
O=C(c1cc(-c2ccncc2)nc2ccccc12)N1CCN(c2ncccn2)CC1 | . | . | . | . | . | -5%
O=C(Nc1ccncc1)c1ccccc1Cl | . | -5% | . | -1% | -11% | -6%
O=C1/C(=C/c2ccc(O)cc2)SC(=S)N1Cc1cccnc1 | -4% | 0% | -2% | 2% | -5% | 8%
CC(C)(C)C1CCc2c(sc(NC(=O)c3ccccc3F)c2C(=O)NCc2ccco2)C1 (stereo not drawn) | 0% | . | . | . | -7% | .
COc1ccc(C(=O)Oc2ccc3ccc(=O)oc3c2)cc1 | . | 0% | . | -2% | 2.7µM* | -4%
CC(=O)OCC(=O)[C@@]1(O)CCC2C3CC[C@H]4CC(O)CC[C@@]4(C)C3C(=O)C[C@]21C (stereo partly drawn) | -7% | . | -1% | . | . | .
Cc1ccc(-n2nc3c(n2)/C(=N/O)CC/C3=N\O)cc1 | 13µM* | 3.2µM* | 13µM* | ? | 9.5µM* | ?
O=C(O)COn1c(-c2ccccc2)nc2ccc(Cl)cc21 | ? | 26% | -17% | 10% | 4.8µM* | ?
CCc1ccc(C2c3c(n[nH]c3C)C(=O)N2c2ccc(C)cc2)cc1 (stereo not drawn) | 25% | . | . | . | ? | .

Bioassay records: PubChem BioAssay, National Center for Advancing Translational Sciences (NCATS)
